Experimental data taken from the supplement of paper PMC13380429.

What was measured:
[1] = system: Vero E6 infected with SARS-CoV-2; assay: morphology score (similarity to uninfected cells); higher = more like uninfected cells; settings: 24 h
[2] = system: Vero E6 infected with SARS-CoV-2; assay: SARS-CoV-2 infection rate relative to infected DMSO; higher = more infection, active = 60 or less; settings: 24 h

SMILES | morphology score [1] | SARS-CoV-2 infection rate [2]
C[N+]12CCC(CC1)C(OC(=O)C(O)(c1ccccc1)c1ccccc1)C2 (centres undefined) [clidinium] (10 µM) | -0.064 | 95% (inactive)
Cc1ncc(C[n+]2csc(CCO)c2C)c(N)n1 [thiamine] (10 µM) | 0.119 | 96.5% (inactive)
NC(=O)N1c2ccccc2CC(=O)c2ccccc21 [oxcarbazepine] (10 µM) | 0.0932 | 108% (inactive)
O=C(O)c1cn(-c2ccc(F)cc2)c2cc(N3CCNCC3)c(F)cc2c1=O [sarafloxacin] (10 µM) | 0.213 | 93% (inactive)
CN1CCCN(C(c2ccccc2)c2ccc(Cl)cc2)CC1 (centres undefined) [homochlorcyclizine] (10 µM) | 0.29 | 59.5% (active)
CNC(=O)c1ccc(C)c(-n2c(C)cc(OCc3ccc(F)cc3F)c(Br)c2=O)c1 (0.833333 µM) | -0.158 | 116% (inactive)
C/C=C/c1cc(OC)c(OC)cc1OC [alpha-asarone] (10 µM) | 0.0292 | 98.5% (inactive)
Cc1ncc([N+](=O)[O-])n1CC(O)CCl (centres undefined) [ornidazole] (10 µM) | 0.0809 | 107% (inactive)
O=C(O)c1c2ccccc2cc2ccccc12 [9-anthracenecarboxylic-acid] (10 µM) | 0.252 | 89.5% (inactive)
Nc1nccc2c1ncn2[C@@H]1O[C@H](CO)[C@@H](O)[C@@H]1O [3-deazaadenosine] (10 µM) | 0.123 | 106% (inactive)
C=CCc1cccc(/C=N/NC(=O)CN2CCN(Cc3ccccc3)CC2)c1O (0.833333 µM) | 0.152 | 100% (inactive)
NCCCCN [putrescine] (10 µM) | 0.0364 | 94% (inactive)
CC1=C(CCC(=O)O)c2cc3[nH]c(cc4nc(cc5[nH]c(cc1n2)c(C)c5C(C)O)C(C)=C4C(C)O)c(C)c3CCC(=O)O (centres undefined) [hematoporphyrin] (10 µM) | -0.184 | 116% (inactive)
CC(C)(CC(=O)N1CCCC1)NCC(=O)N1C[C@@H](F)C[C@H]1C#N (10 µM) | 0.0148 | 102% (inactive)
COc1ccc(C2(CNC(=O)c3ccc(NC(=O)c4ccco4)cc3)CCOCC2)cc1 (0.833333 µM) | 0.269 | 93% (inactive)
O=C(Nc1ccccc1)N[C@H]1C[C@H](C(=O)O)Nc2cc(Cl)cc(Cl)c21 (10 µM) | -0.146 | 106% (inactive)

SMILES | morphology score [1] | SARS-CoV-2 infection rate [2]
CN1CCC(COc2cnc(-c3cccc(Cn4nc(-c5cccc(C#N)c5)ccc4=O)c3)nc2)CC1 (10 µM) | 0.207 | 100% (inactive)
C[C@@]1(O)[C@H](O)[C@@H](CO)O[C@H]1n1ccc(N)nc1=O (10 µM) | 0.0553 | 103% (inactive)
Cc1oc2nc3c(c(NC(=O)CN4CCCC4=O)c2c1C)CCCC3 (10 µM) | 0.0552 | 103% (inactive)
O=c1oc2ccccc2c(O)c1Cc1c(O)c2ccccc2oc1=O [dicoumarol] (10 µM) | 0.0403 | 108% (inactive)
Cn1c(COP(=O)(NCCBr)NCCBr)cnc1[N+](=O)[O-] (10 µM) | 0.0413 | 106% (inactive)
O=C(O)c1ccc2c(c1)C(=O)N(c1cccc(Oc3ccc([N+](=O)[O-])cc3)c1)C2=O (10 µM) | 0.173 | 99.5% (inactive)
O=[N+]([O-])c1cn2c(n1)OC[C@@H](OCc1ccc(-c3ccc(OC(F)(F)F)cc3)nc1)C2 (10 µM) | -0.214 | 110% (inactive)
CN[C@@H](C)C(=O)N[C@H](C(=O)N1CCC[C@H]1c1nc(C(=O)c2ccc(F)cc2)cs1)C1CCCCC1 (10 µM) | 0.403 | 87% (inactive)
O=C(NC(NC(=S)Nc1ccc(F)c([N+](=O)[O-])c1)C(Cl)(Cl)Cl)C(c1ccccc1)c1ccccc1 (centres undefined) (0.833333 µM) | 0.0472 | 104% (inactive)
O=C(CN1C(=O)C2(CCCC2)NC[C@H]1c1cc(F)cc(F)c1)Nc1ccc2c(c1)C[C@@]1(C2)C(=O)Nc2ncccc21 (10 µM) | 0.0766 | 101% (inactive)
O=C1CCCCCCCCCCCCCCO1 [oxacyclohexadecan-2-one] (10 µM) | -0.0503 | 106% (inactive)
CCOC(=O)c1ncc2[nH]c3ccc(OCc4ccccc4)cc3c2c1COC (10 µM) | -0.0675 | 97.5% (inactive)
CC(OC(=O)NCC1(CC(=O)O)CCCCC1)OC(=O)C(C)C (centres undefined) [gabapentin-enacarbil] (10 µM) | -0.0175 | 112% (inactive)
CC(C)(C)Cn1c(N)nc2ccc(-c3[nH]c(C(C)(C)C)nc3-c3ccc(F)cc3)nc21 (10 µM) | -0.205 | 111% (inactive)
CNC(=O)c1cnn(-c2nc(N)c3ncn([C@@H]4O[C@H](CO)[C@@H](O)[C@H]4O)c3n2)c1 [regadenoson] (10 µM) | -0.0309 | 111% (inactive)
Nc1nc(Cl)nc2c1ncn2[C@@H]1O[C@H](CO)[C@@H](O)[C@@H]1F [clofarabine] (0.833333 µM) | 0.11 | 94.5% (inactive)
